The structures appear in SMILES notation. Inconclusive results are not listed. A call without a number means that no potency is given here. Unmarked numbers belong to inactive results. The source made the active and inactive calls. Calls follow the shape of the full dose curve; tested in HEK293 reporter line.

The test is described as follows: qHTS for Inhibitors of the Functional Ribonucleoprotein Complex (vRNP) of Lymphocytic Choriomeningitis Arenaviruses (LCMV): Viability assay - alamar blue signal for LCMV Primary Screen (AID 1347085). Also: nearly all actives have a fitted effect of over 80% in size. Conditions: alamar blue viability counter-screen, LCMV vRNP screen cells; series mostly up to 57.5 µM. (In general: In qHTS, concentration-response curves come from the screen itself.)
Regarding `c1ccc2sc(SSc3nc4ccccc4s3)nc2c1`, the Potency entry was “inactive”.
Still for that read-out and setting: the entry for `CN1C(C)(C)CCCC1(C)C` is “inactive”.
On to `CCCC(=O)OCOC(=O)C1=C(C)NC(C)=C(C(=O)OC)C1c1cccc(Cl)c1Cl` (stereo not drawn), for which the Potency result was “inactive”.
For the compound `C[C@@H]1CN(c2c(F)c(F)c3c(=O)c(C(=O)O)cn(C4CC4)c3c2F)C[C@H](C)N1`, the Potency result was “inactive”.
Same read-out and setting: the same measure for `CN1CCN(N)CC1`: “inactive”; for `CC(=O)Oc1cc(C(C)C)c(OCCN(C)C)cc1C`: “inactive”; for `CCCCCCCCCCCCCCCC(=O)NCCO`: “inactive”.
Turning to `Cc1c(NC(=O)c2cccnc2)c(=O)n(-c2ccccc2)n1C`, the Potency entry is “inactive”.
In the case of `NC(Cc1ccc(Cl)cc1)C(=O)O` (stereo not drawn), the Potency entry was “inactive”.
For `COc1ccc(C(=O)c2ccccc2O)c(O)c1`, the Potency entry is “inactive”.
Turning to `COC(=O)N/N=C/c1c[n+]([O-])c2ccccc2[n+]1[O-]`, the Potency entry was “inactive”.
Consider `Cc1cc(C(C#N)c2ccc(Cl)cc2)c(Cl)cc1NC(=O)c1cc(I)cc(I)c1O` (stereo not drawn), for which the Potency result was “inactive”.
On to `O=C(O)[C@@H]1CSCN1`, for which the Potency result is “inactive”.
As for `COc1ccc(Cc2cnc(N)nc2N)cc1OC`, the Potency entry was “inactive”.
For the compound `CN(C)[C@@H]1C(=O)C(C(N)=O)=C(O)[C@@]2(O)C(=O)C3=C(O)c4c(O)cccc4C[C@H]3C[C@@H]12`, the Potency result was “inactive”.
Take `CCCCOCCOC(=O)c1cccnc1`: the Potency result is “inactive”.
For the compound `CC1(C)O[C@H]2CC(=O)OC[C@]23[C@H]2CC[C@@]4(C)[C@H](c5ccoc5)OC(=O)[C@H]5O[C@]54[C@]2(C)C(=O)C[C@@H]13`, the Potency result is “inactive”.
For the compound `NCCNCCNCCNCCN`, the activity change, negative = lower viability was 2.19% [at 11.5 µM].
In the case of `CC(=O)OCC(=O)[C@@]1(OC(C)=O)[C@@H](C)C[C@H]2[C@@H]3C[C@H](F)C4=CC(=O)C=C[C@]4(C)[C@@]3(F)[C@@H](O)C[C@@]21C`, the Potency result is “inactive”.
On the same count and under the same terms, the entry for `COc1ccc(C(=O)N2CCN(CC(=O)N3CCOCC3)CC2)cc1` is “inactive”.
In the case of `Cc1c(N(C)CS(=O)(=O)O)c(=O)n(-c2ccccc2)n1C`, the Potency entry is “inactive”.
For the compound `CCCCCCCC/C=C/C(=O)O`, the Potency result is “inactive”.
As for `CCN1CC(CCN2CCOCC2)C(c2ccccc2)(c2ccccc2)C1=O` (stereo not drawn), the Potency result was “inactive”.
In the case of `CC(=O)OCC(COC(C)=O)OC(C)=O`, the Potency result is “inactive”.
Take `O=C(O)c1cc(-c2ccccc2)nc2ccccc12`: the Potency entry was “inactive”.
Take `Cc1ccc2ccc(Cl)cc2n1`: the Potency result is “inactive”.
Regarding `CNCC(O)c1ccc(O)c(O)c1` (stereo not drawn), the Potency entry was “inactive”.
Still for that read-out and setting: the same measure for `CC(C)(Sc1cc(C(C)(C)C)c(O)c(C(C)(C)C)c1)Sc1cc(C(C)(C)C)c(O)c(C(C)(C)C)c1`: “inactive”.
The same measure, in the same setting: the same measure for `COc1ccc(C(=O)CC(=O)c2ccc(C(C)(C)C)cc2)cc1`: “inactive”; for `Cc1cc(NS(=O)(=O)c2ccc(N)cc2)no1`: “inactive”.
In the case of `CC(=O)Oc1cccc(O)c1`, the Potency result was “inactive”.
Regarding `Cc1nc2c([nH]1)c(=O)n(C)c(=O)n2Cc1ccco1`, the Potency result was “inactive”.
On the same count and under the same terms, the entry for `CC(=O)N/N=C/c1ccc([N+](=O)[O-])o1` is “inactive”; for `COc1c(N2C[C@@H]3CCCN[C@@H]3C2)c(F)cc2c(=O)c(C(=O)O)cn(C3CC3)c12` it is “inactive”.
For the compound `Oc1ccccc1`, the Potency result was “inactive”.
The same measure, in the same setting: the same measure for `CC(=O)O[C@@H]1C(=O)O[C@@H]2[C@H]1OC(=O)[C@@H]2OC(C)=O`: “inactive”.
`CNC(=O)c1c(I)c(NC(C)=O)c(I)c(C(=O)O)c1I`: the Potency entry was “inactive”.
Still for that read-out and setting: the entry for `COc1ccc2c(c1)c(CC(=O)OC/C=C(\C)CC/C=C(\C)CCC=C(C)C)c(C)n2C(=O)c1ccc(Cl)cc1` is “inactive”.

The values are drawn from PubChem BioAssay (NCATS).
